# An excerpt weighted towards active compounds, which were near 3.9% of everything screened.
# KKLEB cytotox – counter-screen for CF NF-kB inhibitors: cytotoxicity | AID 602141 | activity change (cytotoxicity), % at 5 µM | KKLEB CF airway cells viability, ATPlite luminescence, overnight; hits give low values; cells stimulated with P. aeruginosa culture filtrate | hit rate 0.36% among 360,000;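 active = corrected activity change at or below -50% at 5 µM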
# TWEAK-Fn14 inh – blocks TWEAK-Fn14 interaction in a reporter cell assay; hit rate 2% among 360,000; inhibition, % at 10 µM; TWEAK-stimulated Fn14 reporter cells, luciferase luminescence, 8 h; in the data active = inhibition above about 50%
# CF NFkB inh – cystic fibrosis NF-kB activation inhibition | KKLEB NF-kB-GFP reporter, PAF-induced, GFP fluorescence overnight | hit rate 0.86% among 360,000 | inhibition, % at 5 µM | AID 588850;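 active = at least 50% inhibition at 5 µM, scaled per plate between neutral and stimulator controls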;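 also: PAF is a Pseudomonas aeruginosa culture filtrate used as stimulus; plate controls were PAF-stimulated DMSO wells for no effect and unstimulated DMSO wells for full effect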
# HIF-2a inh – blocks HIF-2a reporter activity; 786-0 RCC cells HIF-2a reporter, luciferase luminescence, overnight; inhibition, % at 18.8 µM; hit rate 0.72% among 360,000;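 active = inhibition of the luminescence signal of 40% or more relative to plate controls, in a single-dose primary screen at 18.75 µM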
# Peg3 promoter – reduces Peg3 promoter-driven luciferase expression in HeLa. HeLa PEG-Prom luciferase reporter, luminescence, overnight. inhibition, % at 20 µM. hit rate 1.7% among 360,000;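 active = inhibition of at least 50% at 20 µM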
# TROY NFkB inh – blocks TROY-dependent signaling in reporter cells; Q293 LMP1-TROYcd NF-kB luciferase reporter, 4 h; inhibition, % at 10 µM; hit rate 0.98% among 360,000; AID 1347056;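 active = compounds whose plate-normalised and pattern-corrected inhibition of the luciferase reporter signal at the single screening dose is 50% or more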
# CF NFkB inh conf – CF NF-kB inhibition confirmation, single concentration | AID 602472 | inhibition, % at 5 µM | KKLEB CF airway cells, PAF-induced NF-kB-GFP fluorescence, overnight | hit rate 64% among 1,300 | shares compounds with CF NFkB inh; in the data active = inhibition above about 40%;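 also: stimulus PAF is a Pseudomonas aeruginosa filtrate and not platelet activating factor; plate controls were DMSO wells with stimulus for no effect and unstimulated DMSO wells for full effect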
# Starred values were filed as active, the others as inactive; x = not tested or not shown.
SMILES,KKLEB cytotox,TWEAK-Fn14 inh,CF NFkB inh,HIF-2a inh,Peg3 promoter,TROY NFkB inh,CF NFkB inh conf
COc1ccc(Cl)cc1Nc1nc(C)cc(=O)[nH]1,-17.5,5.3,-3.1,18.0,7.5,-10.0,x
Oc1ccc2ccccc2c1N=Nc1ccc(F)cc1,8.0,-2.5,-16.6,-103.5,-55.3,-42.1,x
Cc1ccc(N2C(=O)SC(Cc3ccccc3)C2=O)cc1 (stereo unspecified),-5.2,-7.4,5.1,-9.0,0.4,-43.0,x
COC(=O)N1C(=O)[C@@](c2ccccc2)(C(C)C)N1C(=O)OC,5.9,61.1*,58.0*,11.4,29.3,18.6,51.1*
NC(=O)c1cc2ccc(O)cc2oc1=Nc1ccccc1,-27.8,45.2,82.2*,-109.7,-119.2,-2.0,83.2*
FC(F)(F)c1ccccc1Cc1c(-c2ccco2)nc2ccc(Br)cn12,-16.8,14.9,62.5*,23.6,13.5,0.6,11.3
C/C=C/COC(=O)c1[nH]c2c(c1C)C(=O)CC(c1ccc(N(C)C)cc1)C2 (stereo unspecified),-25.9,-0.5,25.2,-48.6,-40.1,-1.3,x
C=C1CCC[C@]2(C)C[C@H]3OC(=O)C(CN(Cc4ccc(OC)c(OC)c4)CC(C)O)[C@H]3CC12 (stereo partly specified),-6.2,43.9,56.2*,5.4,-34.7,-0.4,47.4*
Cc1cc(=O)oc2c3c(cc(OCC(=O)NC(C)C)c12)OC(C)(C)CC3,-3.0,-23.3,-0.7,5.4,14.2,9.6,x
CC[C@@H](C(=O)[C@@H](C)[C@@H](O)[C@H](C)[C@@H]1O[C@@H]([C@@H](CC)C(=O)O)CC[C@@H]1C)[C@H]1O[C@]2(C=C[C@@H](O)[C@]3(CC[C@@](C)([C@H]4CC[C@](O)(CC)[C@H](C)O4)O3)O2)[C@H](C)C[C@@H]1C,3.9,55.6*,68.7*,-34.5,101.0*,50.9*,104.8*
COC(=O)N1C(=O)[C@@](c2ccc(OC)cc2)(C(C)C)N1C(=O)OC,-11.9,56.8*,69.1*,26.5,45.6,15.6,57.3*
O=C(OCC(=O)N1CCCC1=O)c1nc(Cl)c(Cl)c(Cl)c1Cl,-0.2,90.8*,60.2*,7.6,82.1*,55.9*,-19.7
Cc1nn(-c2nccs2)c2c1C(=O)CC(C)(C)C2Br (stereo unspecified),2.4,19.7,50.7*,9.3,49.5,14.2,61.4*
CCc1nnc(NC(=O)CSc2nnc(Cc3ccc(OC)cc3)o2)s1,14.0,-8.0,1.7,6.0,3.6,-5.7,x
CN(C)CCCN1C(=O)c2cccc3cccc(c23)C1=O,13.1,-11.9,-71.7,23.9,27.3,-38.6,x
CC(=O)Nc1ccc(-c2ccnc3c2CC(C(=O)NCc2ccccc2)O3)cc1 (stereo unspecified),-24.0,47.8,55.7*,16.6,-19.8,7.0,48.8*
COc1ccc(CN2C[C@H]3CCCN3c3cc(Br)ccc3S2(=O)=O)cc1,-6.5,20.7,52.8*,10.4,11.1,23.2,56.2*
O=c1[nH]nc(Sc2ncnc3sccc23)n1CCc1ccccc1,-20.8,56.6*,53.6*,28.9,44.1,21.9,45.0*
COc1ccc2cc3[n+](cc2c1OC)CCc1cc2c(cc1-3)OCO2,3.8,7.1,-47.5,-13.3,4.8,-3.8,x
CC(C)CN(C(=O)CSc1nc2ccccc2[nH]1)c1c(N)n(Cc2ccccc2)c(=O)[nH]c1=O,3.8,5.9,-13.4,0.0,-5.8,3.6,x
CCN1CCN(Cc2ccc(NC(=O)c3ccc(C)c(NC(=O)c4ccc5n[nH]nc5c4)c3)cc2C(F)(F)F)CC1,-10.8,-1.8,55.2*,15.0,-9.6,-1.2,69.5*
CCNC(=O)C1(C)CCCN(Cc2ccc(-c3ccccc3)o2)C1 (stereo unspecified),-2.6,-39.6,57.8*,-30.3,-9.7,-13.2,63.4*
CC1(C)C([N+](=O)[O-])C(c2ccccc2O)NC(c2ccccc2O)C1[N+](=O)[O-] (stereo unspecified),3.4,3.6,-1.4,15.2,12.0,27.3,x
O=C(/C=C/c1ccccc1Cl)c1ccc(O)cc1,-9.8,44.4,59.2*,-237.0,-70.9,3.8,-37.9
O=C1OCCC1Sc1nc2ccccc2c(=O)n1Cc1ccccc1 (stereo unspecified),3.8,-1.6,-1.0,15.5,-7.8,11.8,x
SMILES,KKLEB cytotox,TWEAK-Fn14 inh,CF NFkB inh,HIF-2a inh,Peg3 promoter,TROY NFkB inh,CF NFkB inh conf
CCc1ccc(CN2CCC(Oc3ccc(C(=O)NCc4ccccn4)cc3)CC2)o1,-5.3,-4.8,-10.6,-7.5,-3.9,-8.0,x
c1cc(-c2nnc3sc(C4CCCCC4)nn23)ccn1,-16.1,26.9,50.6*,19.2,6.3,27.7,63.6*
Cc1cc(C)c(NN=c2c(=O)c3ccccc3c2=O)c(C)c1,-0.1,5.6,0.1,-283.5,-314.0,-55.9,x
CC(C)(CO)CNc1ccn2nccc2n1,1.1,39.8,52.6*,16.3,-1.7,28.3,60.5*
COc1ccc(NC(=O)C2CCN(c3cnccn3)CC2)cc1Cl,7.3,-0.1,8.1,-5.2,-7.1,-16.4,x
O=S(=O)(Nc1nc2ccccc2nc1N1CCN(c2ccccc2F)CC1)c1ccc(Cl)cc1,-46.6,-5.5,60.8*,-2.8,49.0,43.6,66.2*
COc1cccc(NC(=O)N2CCCC2C(=O)NC2CCCC2)c1 (stereo unspecified),0.6,20.1,-25.3,-1.9,-8.9,18.8,x
COc1cc(C(=O)NCC(=O)NCCCSc2ccccc2)cc(OC)c1OC,2.1,12.9,-26.5,5.4,4.8,7.0,x
O=C(NC(=S)N1CCCCC1c1cccnc1)c1ccc(Br)cc1 (stereo unspecified),5.0,12.3,-6.1,-35.8,-17.1,-47.0,x
COc1ccc(CCNC(=O)c2c(O)c3c([nH]c2=O)CCCC3)cc1,-35.6,5.4,51.2*,11.7,11.1,-26.0,35.6
CC1(Cc2ccc(F)cc2)C(=O)Nc2ccc(-c3cccnc3)cc21 (stereo unspecified),3.0,64.4*,66.7*,23.4,13.7,24.7,73.7*
NC(=O)c1sc2nccc(Nc3ccccc3)c2c1N,4.4,4.7,73.0*,-15.3,-40.6,-5.6,72.9*
CCOc1cc(Br)c(Br)c(C=Nc2ccc(NC(C)=O)cc2)c1O,-1.4,10.9,69.1*,28.3,32.0,5.6,61.5*

# Screens from PubChem.
